KCNQ2 enhance: KCNQ2 (rat) channel potentiation; O88943; CHO-K1 KCNQ2, FluxOR thallium flux fluorescence; active compounds read high; B-score at 10 µM; 0.54% of 310,000 active;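 active = fluorescence ratio B-score at least 3 SD of library B-scores, with initial fluorescence B-score within 3 of them, cut at about 5.3 in these data; same plate scores as AID 2156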;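 also: B-score of peak minus minimum over baseline fluorescence ratio after K+ and Tl+ stimulus; positive B-score means potentiation of KCNQ2 with more thallium influx and brighter signal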
Target sequence (O88943 whole entry, looked up): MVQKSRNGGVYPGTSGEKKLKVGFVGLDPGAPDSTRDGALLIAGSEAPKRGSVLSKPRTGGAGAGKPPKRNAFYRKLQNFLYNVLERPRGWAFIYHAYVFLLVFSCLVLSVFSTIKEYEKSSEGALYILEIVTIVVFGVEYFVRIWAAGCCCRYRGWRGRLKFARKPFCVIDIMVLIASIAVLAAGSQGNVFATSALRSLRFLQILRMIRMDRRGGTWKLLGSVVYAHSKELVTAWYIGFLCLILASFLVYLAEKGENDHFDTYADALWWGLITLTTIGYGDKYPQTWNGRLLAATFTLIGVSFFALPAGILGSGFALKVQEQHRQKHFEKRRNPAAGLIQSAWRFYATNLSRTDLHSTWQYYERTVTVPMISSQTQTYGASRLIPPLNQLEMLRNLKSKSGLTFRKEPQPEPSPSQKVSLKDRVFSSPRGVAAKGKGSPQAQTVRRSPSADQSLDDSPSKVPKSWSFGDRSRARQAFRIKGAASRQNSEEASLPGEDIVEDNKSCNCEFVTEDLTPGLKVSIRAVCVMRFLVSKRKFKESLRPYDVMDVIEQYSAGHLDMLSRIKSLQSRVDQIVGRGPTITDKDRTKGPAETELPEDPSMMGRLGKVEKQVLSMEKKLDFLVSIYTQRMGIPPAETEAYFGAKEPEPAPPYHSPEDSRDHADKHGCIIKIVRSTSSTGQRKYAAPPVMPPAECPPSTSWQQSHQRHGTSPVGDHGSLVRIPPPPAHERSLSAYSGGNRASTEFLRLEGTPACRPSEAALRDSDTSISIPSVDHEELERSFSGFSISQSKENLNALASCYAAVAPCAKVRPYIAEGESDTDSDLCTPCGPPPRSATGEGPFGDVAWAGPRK
KCNQ2 inh: blocks the rat KCNQ2 potassium channel; O88943; CHO-K1 KCNQ2, FluxOR thallium flux, 20 min; active compounds read low; B-score at 10 µM; 1.1% of 310,000 active; AID 2156;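 active = fluorescence ratio B-score at most minus 3 library SDs, with starting brightness B-score within 2 library SDs, cut at about -5.5 in these data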
The depositor's hits bear a star; i = inactive; x = not tested or not shown. The list is not random: actives were taken first. Their share in the collection is about 1.6%.

SMILES	KCNQ2 enhance	KCNQ2 inh
O=c1c2ccccc2nc(SCc2ccccc2)n1Cc1ccco1	0.28	i
Clc1ccc(OCc2cn3ccccc3n2)c2ncccc12	-6.6	-6.6*
COc1ccc(N2CCN(C(=O)COC(=O)c3ccc(C)o3)CC2)cc1	x	i
N#CCCN(C(=O)COC(=O)c1ccc(S(=O)(=O)Nc2ccccc2)cc1)c1ccccc1	x	i
C/C(=N\OCC(=O)Nc1c(C)cc(C)cc1C)c1ccc2c(c1)OCCO2	8.1*	i
CN(Cc1cccnc1)C(=O)c1cc(COc2ccc3c(c2)CCCC3)on1	1.4	i
CCOC(=O)c1c(N)sc(C(O)(C(F)(F)F)C(F)(F)F)c1-c1ccccc1	-7.2	-7.2*
O=C(CNC(=O)c1nc[nH]c1C(=O)N1CCc2ccccc2C1)OCc1ccccc1	-5.6	-5.6*
c1ccc(NC2=NCCN2CCC2CCCCC2)cc1	x	i
O=C(O)C1(P(=O)(c2ccc(Cl)cc2)c2ccc(Cl)cc2)CC1	0.44	i
CCS(=O)(=O)N1Cc2ccccc2CC1C(=O)NCCc1c[nH]c2ccccc12 (stereo not given)	x	i
CCN1CCN(c2ccc(S(=O)(=O)N3CCCCC3)cc2NC(=O)c2cccc(C(F)(F)F)c2)CC1	x	i
CC(C)NC(=O)c1ccc2c(c1)N(CC(=O)N1CCCCC1)C(=O)C(C)(C)O2	0.39	i
NC(=O)C1CCN(C2=C(Cl)C(=O)c3ccccc3C2=O)CC1	-12	-12*
Cc1cc(C)nc(NC(=O)c2cc(-c3ccc(C)s3)nc3ccccc23)c1	x	i
COc1ccc(OCCNC(=S)Nc2cccc3ccccc23)cc1	-6.2	-6.2*
COCCNC(=O)CN1N=C(c2ccc(C)cc2)CCC1=O	x	i
O=C(NCCCNC(=O)c1cc(Cl)ccc1Cl)c1ccco1	x	i
Cc1ccc(O)c(Cn2nnc3ccccc32)c1	1.5	i
Cc1cc(C)c(-c2cc(NC(=O)CSc3n[nH]c(N)n3)n(-c3ccccc3)n2)cc1C	-6.9	-6.9*
O=C(CN(Cc1ccc(Br)cc1)S(=O)(=O)c1ccccc1)NCc1ccccn1	-6.5	-6.5*
Cn1c(O)c(C=Nc2ccc(Br)cc2)sc1=O	x	i
S=C(NCc1cccc(Cl)c1)NC1CCCCC1	8*	i
CCN(CC)C(=O)c1cc2c(=O)oc3ccccc3c2s1	-6.9	-6.9*
Cc1cc(C)c(S(=O)(=O)N(C)CC(=O)N2CCCCC2)c(C)c1	x	i
SMILES	KCNQ2 enhance	KCNQ2 inh
CCn1c(C(C)NC(=O)c2cccs2)n[nH]c1=S (stereo not given)	0.44	i
COc1ccc(NC(=O)COC(=O)CC23CC4CC(CC(C4)C2)C3)c([N+](=O)[O-])c1	-6.1	-6.1*
O=C(NCCC1CCCCN1S(=O)(=O)c1ccc(F)cc1)C(=O)NCc1cccnc1 (stereo not given)	x	i
CCOC(=O)C(C)Sc1ncc(OC)c(Sc2ccc(Cl)cc2)n1 (stereo not given)	-8	-8*
Cc1cccc(NC(=O)NCCCCc2ccccc2)c1	x	i
O=C(Oc1ccc(C(=S)N2CCOCC2)cc1Br)c1ccccc1F	x	i
O=C(NCc1ccccn1)c1ccccc1OCc1ccc(F)cc1	-6.4	-6.4*
c1ccc(CC2CCN(C(c3cccs3)c3nnnn3C3CCCC3)CC2)cc1 (stereo not given)	x	i
Cc1cc(C)nc(NS(=O)(=O)c2ccc(NC(=O)C3(c4ccccc4)CCCC3)cc2)n1	x	i
COc1ccc(N(C(C)=O)S(=O)(=O)c2cccc3cccnc23)cc1	x	i
Cc1onc(-c2ccccc2Cl)c1C(=O)NCC(=O)O	0.01	i
COc1ccc(NC(=O)c2cc3c(=O)n(C)c4ccccc4c3s2)cc1OC	0.93	i
Cc1nc2ccc(Br)cc2c(-c2ccccc2)c1C(=O)O	x	i
COc1ccc(NC(=O)CCC(=O)Nc2ccc3nc(N4CCOCC4)cc(C)c3c2)c(OC)c1	0.24	i
Cc1ccc(S(=O)(=O)NC(C(=O)OCC(=O)NC(=O)c2cccn2C)C(C)C)cc1 (stereo not given)	0.09	i
CCOc1ccc(C(=O)Nc2ccc(C(=O)N3CCOCC3)cc2)c(OCC)c1	0.71	i
O=C(COc1ccccc1F)Nc1c2c(nn1-c1ccccc1)CS(=O)(=O)C2	1.4	i
O=C(CSc1nnc(SCc2ccc(Cl)cc2)s1)N/N=C/c1ccc(Cl)cc1Cl	x	i
O=C(O)CCCCCNC(=O)c1cccc(Br)c1	x	i
CCCCCCNc1nc(Cl)nc(NC(C)(C)CO)n1	x	i
O=C(CCN1CCOCC1)N1c2ccccc2Sc2ccc(Cl)cc21	x	i
CC(=O)NCCCC(=O)NNC1CC(=O)N(c2cccc(Cl)c2)C1=O (stereo not given)	x	i
COc1c(Br)cc(/C=N/n2c(-c3ccccc3)n[nH]c2=S)c(O)c1Br	3.7	i
C[C@@H]1CC=C[C@H]2[C@H]1C(=O)N(Cc1ccccc1)[C@H]2c1ccc2ccccc2c1Br	-7.5	-7.5*
O=C(CN(Cc1ccccc1)C(=O)CCC(=O)Nc1ccccn1)NCc1ccc(F)cc1	0.38	i
SMILES	KCNQ2 enhance	KCNQ2 inh
CN(C)c1ccc(S(=O)(=O)N2CCCCC2)cc1NC(=O)C1=COCCO1	1.1	i
CC1(C)OC2OC(C(=O)N/N=C/c3ccccc3F)C3OC(C)(C)OC3C2O1 (stereo not given)	1.1	i
COc1ccccc1OCC(=O)NCCSCc1ccccc1Cl	-6.2	-6.2*
CC(=O)c1cc(CCC(=O)NC2CCCCCC2)oc1C	0.01	i
O=C(Cc1ccc(Cl)cc1)NCc1ccccc1Cl	x	i
CC1(C)Cc2c(cnn2-c2ccccc2)C(NC(=O)CCCN2CCCC2=O)C1 (stereo not given)	x	i
CCN(CC)C(=O)/C(=C\c1ccc(Br)cc1)NC(=O)c1ccccc1OC	-7.2	-7.2*
CCCOc1ccc([N+](=O)[O-])c(N)c1	2.8	i
O=C(OCc1nnc(-c2ccccc2)o1)c1cn(-c2ccccc2)nc1-c1ccccc1	-6.2	-6.2*
O=C1OC(c2ccccc2)=C/C1=C/N1CCCCC1	x	i
O=C(CCC1CCN(C(=O)Cc2c(F)cccc2F)CC1)NC1CC1	x	i
COc1ccc(NC(=O)CC23CC4CC(CC(C4)C2)C3)cn1	18*	i
CCOC(=O)c1c(NC(=O)CN2CCCc3ccccc32)sc(C)c1C	x	i
Cc1cccc(NC(=O)c2ccc(S(=O)(=O)N3CC(C)OC(C)C3)cc2)n1 (stereo not given)	x	i
Cc1ccc(C(=O)N2CCN(Cc3ccc4c(c3)OCO4)CC2)o1	0.38	i
Cc1ccc2c(c1)N(C(=O)CCC(=O)NCc1cccc(Br)c1)CC(C)O2 (stereo not given)	-7	-7*
Cc1cc(C(=O)OC(C(=O)Nc2cccc(C(F)(F)F)c2)c2ccccc2)c(C)o1 (stereo not given)	-5.8	-5.8*
Cc1ccc(C)c(NC(=O)c2cc(C)nc3ccccc23)c1	-5.9	-5.9*
CCc1cccc(C)c1NC(=O)c1cccc(N(C)C)c1	-6.9	-6.9*
O=C(CN1C(=O)COc2ccccc21)N(Cc1ccccc1)Cc1ccccn1	-6.1	-6.1*
O=C(NCC1COc2ccccc2O1)c1cccs1 (stereo not given)	x	i
O=[N+]([O-])c1ccccc1S(=O)(=O)N1CCCc2ccccc21	x	i
COc1ccc(C(=O)/C=C/Nc2ccc([N+](=O)[O-])cc2)cc1	x	i
